This note sets out measurements from PubChem BioAssay (Tox21).

Where “and” joins values, the source holds several entries; their conditions need not be identical. Identical values can stand only once. Records with an inconclusive call do not appear. Calls of active or inactive are those of the source. Calls follow the shape of the dose curve; as a rule, active = well fitted cell-killing curve with a large enough effect in the repeat runs; inconclusive = weak or mixed curves, or effect the other way; inactive = flat fitted curve, though single readings scatter.
% is scaled to controls: 0 for no effect and ±100 for the full control effect; potency is read from the fitted curve at half-maximal effect.

The experiment in a line: cAMP Responsive Elements (CRE) small molecule antagonists, cell-based qHTS assay: qHTS cell viability counter screen (AID 2060913). Also: nearly all actives have a fitted effect of over 40% in size. As to conditions: CRE-bla HEK293T viability, CellTiter-Glo luminescence, 5 h; series mostly up to 92.4 µM; viability change, negative = cytotoxic: at the top concentration. An outline of the steps:
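Viability of NKH477-stimulated (0.25 uM final) CRE-bla HEK293T cells is measured by CellTiter-Glo luminescence following 3 hrs compound exposure at 37 C.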
With `CCCCC(CC)COC(=O)c1ccccc1C(=O)O` (stereo not given), the “viability change, negative = cytotoxic” value is 3.97% (inactive). As to `CCN1CCCC(OC(=O)C(c2ccccc2)c2ccccc2)C1` (stereo not given), the “viability change, negative = cytotoxic” value was 5.26% [at 42.5 µM] (inactive). Take `O=c1c2ccccc2oc2ccccc12`: the “viability change, negative = cytotoxic” value is -11% (inactive).

For `NCCCN(CCO)CCO`, the “viability change, negative = cytotoxic” value is -1.28% (inactive).

For the compound `O=C(O)Cc1sc(-c2ccccc2)nc1-c1ccc(Cl)cc1`, the “viability change, negative = cytotoxic” value was 5.92% [at 42.5 µM] (inactive). On to `O=c1[nH]c2ccccc2n1CCCN1CCN(C(c2ccccc2)c2ccccc2)CC1`, for which the “viability change, negative = cytotoxic” value is -1.01% [at 42.5 µM] (inactive). Turning to `CCCCN(CCO)CCO`, the “viability change, negative = cytotoxic” value was 0.695% (inactive). Consider `CCOC(=O)[C@H](CCc1ccccc1)N[C@@H](C)C(=O)N1[C@H](C(=O)O)C[C@@H]2CCC[C@@H]21`, for which the “viability change, negative = cytotoxic” value was 6.8% [at 42.5 µM] (inactive). On to `c1ccc(CCCc2ccccn2)cc1`, for which the “viability change, negative = cytotoxic” value is 0.169% (inactive). For `Cc1c(Cn2ccnc2)c2ccccc2n1CCC(=O)O`, the “viability change, negative = cytotoxic” value is 1.83% [at 42.5 µM] (inactive). On to `C=CCc1ccccc1OCC(O)CNC(C)C` (stereo not given), for which the “viability change, negative = cytotoxic” value is -0.389% [at 42.5 µM] (inactive). Regarding `CC(=O)CCc1ccc(OC(C)=O)cc1`, the “viability change, negative = cytotoxic” value is 0.994% (inactive). Turning to `O=C(CCCN1CCC(O)(c2ccc(Br)cc2)CC1)c1ccc(F)cc1`, the “viability change, negative = cytotoxic” value was -14.7% [at 42.5 µM] (inactive).

For the compound `N=C(N=C(N)N)N1CCOCC1`, the “viability change, negative = cytotoxic” value was -0.378% [at 42.5 µM] (inactive).

Take `Cc1[nH]cnc1-c1ccc(Cl)cc1`: the “viability change, negative = cytotoxic” value was 0.591% [at 42.5 µM] (inactive). For the compound `CCN(CC)CCOc1ccc(C(O)(Cc2ccc(Cl)cc2)c2ccc(C)cc2)cc1` (stereo not given), the Potency was 26.6 µM (active). As for `CC(C)(C)c1ccc(O)c(C(C)(C)C)c1`, the Potency was 48.6 µM (active). Regarding `Cc1cc(NC(=O)C(=O)O)cc(C)c1Oc1ccc(O)c2c1CCC2`, the “viability change, negative = cytotoxic” value is 2.01% (inactive). For the compound `C=CCOC(=O)/C=C\C(=O)OCC=C`, the “viability change, negative = cytotoxic” value is 15.9% (inactive). Consider `Cc1oc(=O)oc1COC(=O)[C@@H]1N2C(=O)[C@@H](NC(=O)[C@H](N)c3ccccc3)[C@H]2SC1(C)C`, for which the “viability change, negative = cytotoxic” value was -0.337% [at 42.5 µM] (inactive). Turning to `C=CC(=C)CCC=C(C)C`, the “viability change, negative = cytotoxic” value was -1.57% (inactive).

Turning to `Cc1ccc2oc(CN(Cc3ccccc3)C(=O)Nc3c(F)cc(F)cc3F)c(-c3ccc(Cl)cc3)c2c1`, the “viability change, negative = cytotoxic” value is -16.3% (inactive).

On to `CC1=C(Br)C(=O)C(Br)=C/C1=C(/c1ccccc1S(=O)(=O)O)c1cc(Br)c(O)c(Br)c1C`, for which the “viability change, negative = cytotoxic” value is -12.3% [at 42.5 µM] (inactive). Turning to `COc1ccccc1C=O`, the “viability change, negative = cytotoxic” value is 16.4% (inactive). With `OCC(CO)(CO)COCC(CO)(CO)CO`, the “viability change, negative = cytotoxic” value was -1.69% (inactive). As for `CCCCNc1ccc(C(=O)OCCN(CC)CC)cc1`, the “viability change, negative = cytotoxic” value was 0.65% [at 42.5 µM] (inactive).

Take `CCOC(=O)/C=C/C(=O)O`: the “viability change, negative = cytotoxic” value is -1.76% (inactive). For `COC(=O)c1ccccc1C`, the “viability change, negative = cytotoxic” value is 4.4% (inactive).

Take `CC[C@H]1O[C@]2(CC[C@@H]1C)C[C@@H]1C[C@@H](C/C=C(\C)C[C@@H](C)/C=C/C=C3\CO[C@@H]4[C@H](O)C(C)=C[C@@H](C(=O)O1)[C@]34O)O2`: the Potency is 30.4 µM (active). Turning to `CCOC(=O)c1ccc(O)c(O)c1`, the “viability change, negative = cytotoxic” value was 14.6% [at 42.5 µM] (inactive). In the case of `CC1CCC(C(C)(C)O)CC1` (stereo not given), the “viability change, negative = cytotoxic” value was 16.8% (inactive). Consider `CCCCCC/C=C/C=O`, for which the “viability change, negative = cytotoxic” value is 1.14% (inactive). On to `CC1=NS(=O)(=O)c2cc(Cl)ccc2N1`, for which the “viability change, negative = cytotoxic” value is 8.19% [at 42.5 µM] (inactive). On the same count and under the same terms, the same measure for `CCN(CC)CCOC(=O)C(c1ccccc1)c1ccccc1`: 3.32% [at 42.5 µM] (inactive). `C=C(C)C(=O)OCCC(C)OC(=O)C(=C)C` (stereo not given): the “viability change, negative = cytotoxic” value is 0.175% (inactive).

Regarding `COC(c1ccccc1)(c1ccccc1)[C@H](Oc1nc(C)cc(C)n1)C(=O)O`, the “viability change, negative = cytotoxic” value was -0.0239% [at 42.5 µM] (inactive).

Regarding `C=CCOCC(O)CO` (stereo not given), the “viability change, negative = cytotoxic” value was 2.87% (inactive). Consider `O=C1C=CC(=O)N1c1ccc(Cc2ccc(N3C(=O)C=CC3=O)cc2)cc1`, for which the Potency is 54.5 µM (active). Take `Cc1ccccc1N=C(N)Nc1ccccc1C`: the “viability change, negative = cytotoxic” value is -15.1% (inactive). In the case of `Cc1cc(Cc2cc(C)cc(C(C)(C)C)c2O)c(O)c(C(C)(C)C)c1`, the Potency is 54.8 µM (active) and 40.3 µM (active).
